# Measurements reported in PubChem BioAssay (NCI).
# Compounds without any hit were thinned out: in the full panel of roughly 79,000, 15% have a hit. Values without a mark were called inactive. The source made the active and inactive calls. Cut-off read from the data, not from the text of the source: active = growth inhibition above about 70%; inactive = the rest.
# How the values were obtained:
# [1] = NCI Yeast Anticancer Drug Screen. Data for the rad50 strain (AID 155);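 note: 0% = growth of vehicle-only cultures of the same strain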; details: S. cerevisiae rad50 strain growth inhibition, active compounds read high
# In short: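 Yeast carrying a defined DNA repair defect were exposed to test compounds, and growth was compared with vehicle-treated controls to give percent inhibition.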
# [2] = NCI Yeast Anticancer Drug Screen. Data for the mec2-1 strain (AID 157); details: S. cerevisiae mec2-1 strain, active compounds read high
# In short: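 Cells of the genetically defined mec2-1 yeast strain are incubated with test compound. Inhibition of growth is calculated against vehicle-treated controls.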
# [3] = NCI Yeast Anticancer Drug Screen. Data for the sgs1 mgt1 strain (AID 161);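 note: 0% = growth of cultures given vehicle only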; details: S. cerevisiae sgs1 mgt1 strain, active compounds read high
# In short: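 Mutant yeast exposed to compound; growth scored against vehicle-only wells.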
# [4] = NCI Yeast Anticancer Drug Screen. Data for the cln2 rad14 strain (AID 165);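 note: 0% = growth equal to vehicle treated cultures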; details: S. cerevisiae cln2 rad14 strain, active compounds read high
# In short: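 The screen exposed genetically defined yeast (cln2 rad14) to test compounds and scored growth inhibition relative to vehicle-treated controls.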
# [5] = NCI Yeast Anticancer Drug Screen. Data for the bub3 strain (AID 167); details: S. cerevisiae bub3 mutant strain, active compounds read high
# In short: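 Compounds were applied to a genetically altered yeast strain carrying a cell-cycle control defect. Growth inhibition was scored against vehicle-treated controls.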
# [6] = NCI Yeast Anticancer Drug Screen. Data for the mlh1 rad18 strain (AID 175); details: S. cerevisiae mlh1 rad18 strain growth inhibition, active compounds read high
# In short: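 Compound-treated yeast growth, normalised to vehicle controls. Strain bears defined DNA repair mutations.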
# [7] = at 5.0 µM (retest, dose inferred, filed as 0.5)
# [8] = at 50.0 µM (retest, dose inferred, filed as 5.0)
Structure (SMILES),"growth inhibition [1, 7]","growth inhibition [1, 8]",growth inhibition ([1]; at 50.0 µM),"growth inhibition [2, 7]","growth inhibition [2, 8]",growth inhibition ([2]; at 50.0 µM),"growth inhibition [3, 7]","growth inhibition [3, 8]",growth inhibition ([3]; at 50.0 µM),"growth inhibition [4, 7]","growth inhibition [4, 8]",growth inhibition ([4]; at 50.0 µM),"growth inhibition [5, 7]","growth inhibition [5, 8]",growth inhibition ([5]; at 50.0 µM),"growth inhibition [6, 7]","growth inhibition [6, 8]",growth inhibition ([6]; at 50.0 µM)
Cc1ccc(NCc2ccccc2)cc1[As](=O)(O)O,-1%,97% (active),47%,-2%,96% (active),12.9%,-4%,67%,8.3%,-5%,94% (active),-16.8%,-2%,99% (active),41.5%,-1%,99% (active),66.3%
CC(=O)Oc1ccc(/C=C/[N+](=O)[O-])cc1,27%,95% (active),98.9% (active),6%,99% (active),99.5% (active),12%,99% (active),93.1% (active),-2%,82% (active),82% (active),5%,99% (active),99.4% (active),12%,98% (active),98.3% (active)
NC(=O)c1cc([N+](=O)[O-])c(Cl)c([N+](=O)[O-])c1Cl,34%,65%,88.9% (active),41%,78% (active),86.7% (active),83% (active),98% (active),91.5% (active),91% (active),100% (active),90.3% (active),66%,97% (active),88.2% (active),39%,61%,88.3% (active)
O=[N+]([O-])c1cc(Cl)ccc1S(=O)(=O)F,98% (active),98% (active),99.7% (active),98% (active),99% (active),99.6% (active),99% (active),99% (active),99.5% (active),98% (active),98% (active),99.2% (active),98% (active),98% (active),99.5% (active),96% (active),98% (active),99.5% (active)
O=[N+]([O-])c1cc([N+](=O)[O-])c(Cl)s1,98% (active),99% (active),99.5% (active),99% (active),83% (active),99.7% (active),99% (active),100% (active),99.4% (active),99% (active),98% (active),99.3% (active),99% (active),99% (active),99.5% (active),99% (active),99% (active),99.6% (active)
CC1=C[C@H]2O[C@H]3C[C@H]4OC(=O)/C=C\C=C\C(=O)OCC[C@@H](C)[C@H](O)C(=O)OC[C@@]2(CC1)[C@@]4(C)[C@]31CO1,99% (active),99% (active),92% (active),100% (active),99% (active),92.9% (active),100% (active),99% (active),92.8% (active),98% (active),98% (active),90.3% (active),100% (active),98% (active),92% (active),98% (active),98% (active),92% (active)
COc1ccc([As]=[As]c2ccc(OC)c(I)c2)cc1I (stereo not given),98% (active),99% (active),99.7% (active),100% (active),100% (active),99.8% (active),99% (active),100% (active),99.8% (active),98% (active),98% (active),99.8% (active),99% (active),99% (active),99.6% (active),99% (active),99% (active),99.7% (active)
Nc1ccccc1O.O.O=C(O)C1[O][Sb][O]C1C(=O)O (stereo not given),19%,33%,55.5%,26%,23%,53.5%,12%,25%,27.2%,10%,20%,33.3%,37%,61%,82.4% (active),37%,55%,59.4%
CC(=O)O.[RuH].c1ccc([PH+](c2ccccc2)c2ccccc2)cc1.c1ccc([PH+](c2ccccc2)c2ccccc2)cc1.c1ccc([PH+](c2ccccc2)c2ccccc2)cc1,-10%,75% (active),43.5%,-15%,90% (active),70.9% (active),-5%,68%,72.5% (active),-9%,91% (active),75% (active),35%,89% (active),72.5% (active),-20%,89% (active),66.5%
CC1(Br)Cc2ccccc2C1=O (stereo not given),3%,43%,-2.2%,4%,33%,37.2%,2%,31%,42.3%,1%,16%,-35%,-2%,36%,70% (active),4%,34%,20.4%
